Screening data: PubChem BioAssay, University of Kansas High Throughput Screening Laboratory
mHTT-CaM PPI inh – mHTT-calmodulin interaction abrogation; inhibition, % at 15 µM; AlphaScreen His-mHTT/GST-CaM binding, luminescence; 190,000 tested, 3.6% active; P42858
Target sequence (P42858 whole entry, looked up, change not shown): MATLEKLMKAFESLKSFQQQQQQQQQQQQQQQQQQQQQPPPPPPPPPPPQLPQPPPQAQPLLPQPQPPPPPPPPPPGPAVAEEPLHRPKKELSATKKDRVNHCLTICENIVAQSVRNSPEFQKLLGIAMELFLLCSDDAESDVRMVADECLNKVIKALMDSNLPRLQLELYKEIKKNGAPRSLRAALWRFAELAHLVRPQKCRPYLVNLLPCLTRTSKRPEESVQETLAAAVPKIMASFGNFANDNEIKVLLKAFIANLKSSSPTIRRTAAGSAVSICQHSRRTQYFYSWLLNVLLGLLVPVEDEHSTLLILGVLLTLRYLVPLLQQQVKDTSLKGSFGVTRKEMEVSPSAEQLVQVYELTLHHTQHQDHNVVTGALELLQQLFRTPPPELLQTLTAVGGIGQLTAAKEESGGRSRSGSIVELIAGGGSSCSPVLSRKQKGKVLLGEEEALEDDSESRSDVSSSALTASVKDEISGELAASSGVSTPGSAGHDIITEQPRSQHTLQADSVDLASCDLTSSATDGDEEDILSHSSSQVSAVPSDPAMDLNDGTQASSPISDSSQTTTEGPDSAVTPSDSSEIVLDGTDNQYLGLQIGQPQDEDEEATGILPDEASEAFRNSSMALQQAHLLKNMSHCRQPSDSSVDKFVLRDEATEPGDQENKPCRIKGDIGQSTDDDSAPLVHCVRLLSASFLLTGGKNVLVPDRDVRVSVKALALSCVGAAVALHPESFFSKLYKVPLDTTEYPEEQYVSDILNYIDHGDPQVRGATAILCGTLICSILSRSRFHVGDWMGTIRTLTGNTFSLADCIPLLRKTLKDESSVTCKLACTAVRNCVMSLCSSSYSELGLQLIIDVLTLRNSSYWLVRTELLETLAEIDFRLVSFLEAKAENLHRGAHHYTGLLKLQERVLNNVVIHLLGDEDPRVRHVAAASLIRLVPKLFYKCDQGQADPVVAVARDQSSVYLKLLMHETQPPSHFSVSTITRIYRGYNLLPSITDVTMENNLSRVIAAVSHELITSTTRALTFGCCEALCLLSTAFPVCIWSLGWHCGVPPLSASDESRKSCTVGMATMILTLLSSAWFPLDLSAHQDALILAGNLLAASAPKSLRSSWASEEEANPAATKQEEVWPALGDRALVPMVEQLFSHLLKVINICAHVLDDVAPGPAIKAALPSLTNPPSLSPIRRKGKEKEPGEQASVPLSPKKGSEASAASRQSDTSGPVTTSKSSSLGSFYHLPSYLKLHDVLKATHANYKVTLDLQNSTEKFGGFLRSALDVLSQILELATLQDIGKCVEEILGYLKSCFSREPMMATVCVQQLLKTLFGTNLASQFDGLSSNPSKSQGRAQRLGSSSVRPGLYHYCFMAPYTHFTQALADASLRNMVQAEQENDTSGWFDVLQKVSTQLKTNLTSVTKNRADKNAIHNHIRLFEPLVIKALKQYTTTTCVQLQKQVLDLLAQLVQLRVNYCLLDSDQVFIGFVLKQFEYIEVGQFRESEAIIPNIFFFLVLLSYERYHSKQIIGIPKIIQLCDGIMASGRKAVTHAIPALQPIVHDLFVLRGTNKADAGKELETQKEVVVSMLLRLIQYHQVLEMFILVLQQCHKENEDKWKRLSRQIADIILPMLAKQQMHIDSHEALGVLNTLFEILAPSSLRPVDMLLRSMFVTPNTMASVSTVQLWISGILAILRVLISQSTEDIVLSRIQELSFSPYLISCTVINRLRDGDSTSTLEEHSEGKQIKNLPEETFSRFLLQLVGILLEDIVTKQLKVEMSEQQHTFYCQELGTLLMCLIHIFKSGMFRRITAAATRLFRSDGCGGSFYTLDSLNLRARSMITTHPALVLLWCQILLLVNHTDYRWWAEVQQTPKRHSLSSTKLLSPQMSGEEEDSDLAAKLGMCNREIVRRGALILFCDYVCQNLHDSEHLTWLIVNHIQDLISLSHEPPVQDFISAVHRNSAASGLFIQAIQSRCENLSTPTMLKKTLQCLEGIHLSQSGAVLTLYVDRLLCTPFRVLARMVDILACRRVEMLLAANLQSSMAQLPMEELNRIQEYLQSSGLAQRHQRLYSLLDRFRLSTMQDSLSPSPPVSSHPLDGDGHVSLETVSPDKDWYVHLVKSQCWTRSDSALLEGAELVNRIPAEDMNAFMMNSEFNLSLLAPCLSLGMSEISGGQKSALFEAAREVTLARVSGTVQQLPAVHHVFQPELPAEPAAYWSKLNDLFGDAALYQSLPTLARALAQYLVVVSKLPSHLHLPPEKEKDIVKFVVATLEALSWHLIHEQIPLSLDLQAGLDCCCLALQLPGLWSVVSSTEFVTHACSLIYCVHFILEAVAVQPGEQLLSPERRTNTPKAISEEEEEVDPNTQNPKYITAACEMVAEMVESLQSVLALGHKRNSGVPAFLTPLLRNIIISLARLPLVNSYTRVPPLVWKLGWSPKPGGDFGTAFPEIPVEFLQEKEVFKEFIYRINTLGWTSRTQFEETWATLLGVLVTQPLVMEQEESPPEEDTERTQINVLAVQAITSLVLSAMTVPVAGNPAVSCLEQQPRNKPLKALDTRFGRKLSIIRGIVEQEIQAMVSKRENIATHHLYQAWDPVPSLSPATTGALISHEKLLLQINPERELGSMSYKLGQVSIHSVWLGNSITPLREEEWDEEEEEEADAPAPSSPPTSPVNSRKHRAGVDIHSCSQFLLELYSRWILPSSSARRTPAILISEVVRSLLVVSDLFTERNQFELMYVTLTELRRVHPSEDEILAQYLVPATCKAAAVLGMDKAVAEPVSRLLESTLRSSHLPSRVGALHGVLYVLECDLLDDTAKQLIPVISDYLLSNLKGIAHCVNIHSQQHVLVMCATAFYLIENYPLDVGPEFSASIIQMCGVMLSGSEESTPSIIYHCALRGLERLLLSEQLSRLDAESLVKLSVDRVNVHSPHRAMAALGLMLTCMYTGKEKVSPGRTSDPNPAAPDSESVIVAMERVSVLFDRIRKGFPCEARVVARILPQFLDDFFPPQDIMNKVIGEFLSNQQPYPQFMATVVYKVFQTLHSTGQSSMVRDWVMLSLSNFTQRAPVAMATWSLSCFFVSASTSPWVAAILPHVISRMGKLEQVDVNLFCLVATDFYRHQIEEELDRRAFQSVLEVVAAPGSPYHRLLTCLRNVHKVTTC
Pf apPOL block – Pf-apPOL DNA polymerase inhibition. Recombinant Pf-apPOL, molecular beacon fluorescence, 1.5 h. inhibition, % at 10 µM. 210,000 tested, 0.25% active. AID 1794808
Of the large screens only hits and unclear results are named; the others gave an inactive call. This is one part of a sample in which hits are shown more often than they occur. No stated cut-off is given here; in the data, active means inhibition above about 50%; inactive means the rest.

O=C1CSC(=O)N1CCOc1ccc(F)cc1	none
O=C(CN1CCc2ccccc2C1C(=O)N1CCCCC1)Nc1ccc(F)cc1Cl (stereo unspecified)	mHTT-CaM PPI inh 68.3
Cc1nc(CC(=O)NC2CCc3[nH]c4ccc(Cl)cc4c3C2)c(C)s1 (stereo unspecified)	mHTT-CaM PPI inh 99
COC(=O)C1=C(C)NC(C)=C(C(=O)OC)C1c1ccc(-c2ccccc2C(F)(F)F)o1	none (no result: mHTT-CaM PPI inh)
COc1ccc(Br)cc1/C=C(\C#N)c1nn(-c2ccccc2)c(N)c1C#N	none
CN1CCN(C(=O)c2cnc(-c3ccccc3)nc2N2CCSCC2)CC1	mHTT-CaM PPI inh 97
c1ccc(-c2ccccn2)nc1	none (no result: mHTT-CaM PPI inh)
O=C(NCCN1CCCCCC1)c1ccc2c(c1)NC(=O)C1CCCCN21 (stereo unspecified)	none
CCN1CCN(C/C=C/c2ccccc2[N+](=O)[O-])CC1	none
Cc1ccc(Nc2c(C(=O)NC3CCCC3)cnc3c2c(C)nn3C)cc1	none
O=C(Nc1cc(Cl)ccc1O)c1cccc(S(=O)(=O)N2CCCC2)c1	mHTT-CaM PPI inh 51
O=C(c1cccc(Cl)c1)N1CCC(n2c(-c3ccco3)nc3cccnc32)C1 (stereo unspecified)	mHTT-CaM PPI inh 51
CC1CCN(CCCNc2ccc(-c3nc(-c4ccc(F)cc4)no3)cn2)CC1	none
O=C(O)C1Nc2c(Cl)cc(Cl)cc2C2C=CCC12 (stereo unspecified)	mHTT-CaM PPI inh 95 (no result: Pf apPOL block)
O=C(CN(Cc1ccc(Br)cc1)S(=O)(=O)c1ccccc1)N1CCCC1	none
COc1ccc(NC(=O)CCN2CCN(c3ccccc3)CC2)c(OC)c1	none
CCc1ccc(C2=C/C(=C/c3ccc(C)c(OC)c3)C(=O)O2)cc1	none
Cc1ccc(CNC(=O)CCc2conc2-c2ccccc2)o1	none
Cc1cccc(-n2nc(C)c3sc(N4CCCN(C(=O)C5CCCCC5)CC4)nc32)c1	mHTT-CaM PPI inh 67.8
CN(C)c1ccc(Nc2nc(-c3ccncc3)cs2)cc1	none
O=[N+]([O-])c1ccccc1-c1ccc(/C=C/c2ccncc2)o1	mHTT-CaM PPI inh 69
c1ccc(CCN2CCc3nc(N4CCN(c5ccccn5)CC4)ncc3C2)cc1	mHTT-CaM PPI inh 60
Cc1ccnc(NS(=O)(=O)c2ccc(C(C)(C)C)cc2)c1	mHTT-CaM PPI inh 100
O=C(Cn1cnc2scc(-c3ccccc3)c2c1=O)NCc1ccco1	none
Cc1cc2nn(-c3ccccc3)nc2cc1NC(=O)c1cccnc1	none
Cn1c(C2CCC(CNC(=O)CCC(=O)c3ccccc3)CC2)nc2ccccc21 (stereo unspecified)	none
CCCCC(C(=O)O)N1C(=O)C(=Cc2cc(OC)c(OC)c(OC)c2)SC1=S (stereo unspecified)	mHTT-CaM PPI inh 54.9
Cc1ccc(C(=O)N2CCC(c3nc(C4CC4)n[nH]3)CC2)s1	none
COc1ccc(NC(=O)c2ccccc2C)c([N+](=O)[O-])c1	none
CCSc1c(C(=O)Nc2ccccc2)ccc2c1C(=O)c1ccccc1C2=O	none
CC1(C)CC(=O)C2=C(C1)Nc1ccc3ncccc3c1C2c1ccccn1 (stereo unspecified)	none
COc1cc([N+](=O)[O-])cc2c1NC(c1ccccc1Cl)C1CC=CC21 (stereo unspecified)	none
Oc1ccccc1C(Nc1ccccn1)c1ccc2cccnc2c1O (stereo unspecified)	mHTT-CaM PPI inh 100
CCN(CC)CCC(c1cc(OC)c(OC)c(OC)c1)c1c(OC)cc(OC)c2ccc(=O)oc12 (stereo unspecified)	none
O=C(O)C1CC(=O)N(Cc2ccc(Cl)cc2)C(=Nc2ccc(Cl)cc2)S1 (stereo unspecified)	none
Cc1ccc(S(=O)(=O)NCC(O)Cn2c3ccccc3c3ccccc32)cc1 (stereo unspecified)	none
CNC(=O)N1CCC(CCOc2ccncc2)CC1	none
Cc1ccccc1CNC(=O)c1cc2n(n1)CCCN(Cc1ccc(Cl)cc1)C2=O	mHTT-CaM PPI inh 52
COc1cc(-c2nc(-c3ccsc3)c(-c3ccccc3)[nH]2)cc(OC)c1O	mHTT-CaM PPI inh 87
COc1ccc(C)cc1NC(=O)C1c2cc(OC)c(OC)cc2C(=O)N2CCc3ccccc3C12 (stereo unspecified)	mHTT-CaM PPI inh 57
Cn1nc(C(=O)NCc2ccccc2)c2c1CCN(C(=O)c1ccccc1F)C2	mHTT-CaM PPI inh 53
O=C(NCc1csc(-c2ccccc2)n1)C1CCN(C(=O)c2ccccn2)CC1	none
COc1ccccc1Oc1ccc2c(c1)C(=O)N(c1cccc3ncccc13)C2=O	mHTT-CaM PPI inh 75.0
CCCC1CCC(C2=N/C(=C/c3ccc4c(c3)OCO4)C(=O)O2)CC1 (stereo unspecified)	none
Cc1cc(NC(=O)c2ccccc2)cc(NC(=O)c2ccccc2)c1C	Pf apPOL block 51.8
NCCNc1ccc([N+](=O)[O-])cc1	none
COc1ccc(C2CC(c3cc(OC)ccc3OC)n3ncnc3N2)cc1 (stereo unspecified)	none
O=C1OC(c2ccccc2)(c2ccccc2)c2ccccc21	none (no result: mHTT-CaM PPI inh)
C=CCSc1nnc2c(n1)OC(/C=C/c1ccco1)Nc1ccc(Br)cc1-2 (stereo unspecified)	mHTT-CaM PPI inh 87
Cc1[nH]nc2c1C(c1c(C)c([N+](=O)[O-])c(C)c([N+](=O)[O-])c1C)C(C#N)=C(N)O2 (stereo unspecified)	none
COc1ccc(S(=O)(=O)N2CCC(c3cnn(-c4cccc(C)c4)c3)CC2)cc1	none
N#CC1=C(S)NC(O)(c2ccccc2)C([n+]2ccccc2)C1c1ccccc1Br (stereo unspecified)	mHTT-CaM PPI inh 77
Cc1cc([N+](=O)[O-])cc(/C=C2\C(=O)NN(c3ccc(Br)cc3)C2=O)c1O	none
Cc1nc(-c2cnccn2)nc2c1CCC(=O)N2Cc1ccncc1	mHTT-CaM PPI inh 60, Pf apPOL block 59
COc1cc([N+](=O)[O-])cc2c1NC(C(C)C)C1CC=CC21 (stereo unspecified)	none
Cc1cc(C)cc(NC(=O)C2CC(=O)N(Cc3ccccc3F)C2)c1 (stereo unspecified)	none
COc1ccc(-c2coc3c4c(ccc3c2=O)OCN(c2cc(Cl)c(OC)cc2OC)C4)cc1	mHTT-CaM PPI inh 60
CCc1cccc(NC(=O)N2CCc3c(nc4cc(-c5ccccc5)[nH]n4c3=O)C2)c1	none
c1cc(Nc2cccc3nccnc23)c2nccnc2c1	none
Cc1cc(C2CCCN2C(=O)NC2CCCCC2)no1 (stereo unspecified)	none
COc1ccc(C(=O)CSc2nc(N)c(NC(=O)c3ccco3)c(=O)[nH]2)cc1	none
CCCN1CCc2nc(N3CCN(c4ccccc4F)CC3)ncc2C1	none
Fc1ccccc1C1CC(c2ccc(Br)s2)Nc2nnnn21 (stereo unspecified)	none
CCOc1cc2c(c([N+](=O)[O-])c1)NC(c1cccc([N+](=O)[O-])c1)C1CC=CC21 (stereo unspecified)	none
CCc1cc(-c2n[nH]c(C)c2-c2nc3ccccc3s2)c(O)cc1OC	mHTT-CaM PPI inh 98
Cc1ccc(C)c(N2CCN(C(=O)c3cc(C)n4nccc4n3)CC2)c1	none
COc1ccc(-c2ccccc2)cc1NCc1cccs1	mHTT-CaM PPI inh 55
CCN1C(=O)Cc2c(C)nc(-c3ccc(OC)cc3)nc21	none
Cc1ccc(NC(=O)C2Oc3ccccc3NC2=O)c(Br)c1 (stereo unspecified)	none
